The results in this text go back to PubChem BioAssay (Tox21).

Results filed as inconclusive are left out. A call without a number means that no potency is given here. Calls of active or inactive are those of the source. Calls follow the shape of the dose curve; as a rule, active = well fitted curve in the direction sought with a large enough effect in the repeat runs; inconclusive = weak or mixed curves; inactive = no such curve, though single readings can be large; an effect the other way counts as inactive or inconclusive.

A short description of the first test: qHTS assay to identify small molecule agonists of the retinoic acid receptor (RAR) signaling pathway (AID 1159553). Particulars: C3RL4 RARE luciferase reporter, agonist, 6 h; series mostly up to 73.3 µM. Summed up:
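In this cell-based screen, 1,000 C3RL4 cells per well were cultured overnight, dosed with test chemicals in DMSO for 6 hr, and assessed for RARE luciferase luminescence.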
In general terms: Quantitative high-throughput screening tests each substance at several concentrations.
For `O=[N+]([O-])c1ccc(F)c([N+](=O)[O-])c1`, the Potency result is “inactive”.
Take `Clc1cccc(SC2CCNCC2)n1`: the Potency entry is “inactive”.
On to `CCCCN(N=O)C(=N)N[N+](=O)[O-]`, for which the Potency result is “inactive”.
For the molecule `O=[N+]([O-])c1cc(C(F)(F)F)cc([N+](=O)[O-])c1Cl`, the Potency entry was “inactive”.
The same measure, in the same setting: the result for `ClCCCCBr` reads “inactive”; that for `C=CC(=O)NCNC(=O)C=C`, “inactive”; that for `O=S(=O)(O)C(F)(F)C(F)(F)C(F)(F)C(F)(F)F`, “inactive”.
`ClCC(Br)CBr` (stereo not drawn): the Potency entry was “inactive”.
In the case of `c1ccc(C2CC2)c(OCC2=NCCN2)c1`, the Potency result is “inactive”.
On to `CNC(C)Cc1ccccc1OC` (stereo not drawn), for which the Potency result is “inactive”.
Take `NC(=O)C(Cl)(Cl)Cl`: the Potency result was “inactive”.
For the molecule `O=C(O)C(F)(F)C(F)(F)C(F)(F)C(F)(F)C(F)(F)C(F)(F)C(F)(F)C(F)(F)C(F)(F)F`, the Potency entry is “inactive”.
Take `Nc1nc(N)nc(N)n1`: the Potency entry was “inactive”.
Take `COc1cc(Cl)c(OC)cc1Cl`: the Potency result was “inactive”.
For the molecule `CC(C)=CCOc1c2occc2cc2ccc(=O)oc12`, the Potency entry is “inactive”.
Consider `C=CCN1CC[C@]23c4c5ccc(O)c4O[C@H]2C(=O)CC[C@@]3(O)[C@H]1C5`, for which the Potency entry is “inactive”.
Still for that read-out and setting: the result for `N#Cc1ccc(Cl)cc1` reads “inactive”; that for `CCC(Cl)CCl` (stereo not drawn), “inactive”.
Same read-out and setting: in the case of `O=C(C(Cl)(Cl)Cl)C(Cl)(Cl)Cl` it was “inactive”; in that of `CC1CC(CC2CCC(N)C(C)C2)CCC1N` (stereo not drawn), “inactive”; in that of `Sc1ccccc1Cl`, “inactive”.
Turning to `CC1(C)[C@H](C=C(Cl)Cl)[C@@H]1C(=O)O[C@@H](C#N)c1cccc(Oc2ccccc2)c1`, the Potency result was “inactive”.
As for `Brc1ccccc1`, the Potency entry is “inactive”.
On to `CCN(C)N=O`, for which the Potency entry was “inactive”.
Regarding `CC(c1ccc(O)cc1)(c1ccc(O)cc1)c1ccc(O)cc1`, the Potency entry was “inactive”.

A further test can be described thus: qHTS assay to identify small molecule antagonists of the estrogen related receptor (ERR) signaling pathway (AID 1224819;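 also: luminescence from an ERR-driven luciferase reporter measured with One-Glo reagent; nearly all actives have a fitted effect of over 50% in size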). Particulars: ERR reporter cell line, luciferase inhibition; series mostly up to 46.1 µM. The essentials: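 Seed ERR cells 2,000/well; rest 6 h at 37 C/5% CO2; pin compounds in DMSO; incubate 18 h at 37 C; add One-Glo; wait 30 min at room temperature; measure luminescence.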
As for `CC(=O)[C@H]1CC[C@H]2[C@@H]3CC[C@H]4C[C@](C)(O)CC[C@]4(C)[C@H]3CC[C@]12C`, the molecule was called inactive.
With `C=CC(=O)NCNC(=O)C=C`, the molecule was classed as inactive.
Same read-out and setting: in the case of `O=S(=O)(O)C(F)(F)C(F)(F)C(F)(F)C(F)(F)F` it was “inactive”; in that of `c1ccc(C2CC2)c(OCC2=NCCN2)c1`, “inactive”.

The nature of a further test: qHTS assay to identify small molecule agonists of the estrogen related receptor (ERR) signaling pathway (AID 1224820). Conditions: ERR reporter cell line, luciferase agonist mode; series mostly up to 46.1 µM. The essentials: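 After 6 h plating (2,000 cells/well) and 18 h compound treatment at 37 C, ERR cells were lysed with One-Glo and luminescence read after 30 min at room temperature.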
On to `CC(=O)[C@H]1CC[C@H]2[C@@H]3CC[C@H]4C[C@](C)(O)CC[C@]4(C)[C@H]3CC[C@]12C`, for which the call was inactive.
As to `O=S(=O)(O)C(F)(F)C(F)(F)C(F)(F)C(F)(F)F`, the molecule was called inactive.
On the same count and under the same terms, the result for `c1ccc(C2CC2)c(OCC2=NCCN2)c1` reads “inactive”.
`CC(C)=CCOc1c2occc2cc2ccc(=O)oc12`: the molecule was called inactive.
